# Experimental data published in the supplement of paper PMC6555819.
# How the values were obtained:
# Test in all cases: PBM binding z-score (relative to random genomic background probes); higher = stronger binding; sequences stand for … in GC…GCGATTGACAGCGTAGAATGAAGG
# [1] = test system: FXR:RXRa (NR concentration 270 nM, RXRa partner concentration 90 nM)
# In short: (§1)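 Scanned fluorescence from custom Agilent 4×180K protein-binding microarrays was regression-normalized. Binding z-scores use random background probes as reference. Ligand-free nuclear receptor dimers were incubated on the arrays for 1 h and detected with antibodies against each partner (one per run).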
# [2] = test system: LXRa homodimer (NR concentration 270 nM)
# In short: as §1
# [3] = test system: LXRb homodimer (NR concentration 270 nM)
# In short: as §1
# [4] = test system: PPARa:RXRa (NR concentration 270 nM, RXRa partner concentration 90 nM)
# In short: as §1
# [5] = test system: PPARg:RXRa (NR concentration 180 nM, RXRa partner concentration 90 nM)
# In short: as §1
# [6] = test system: PPARg:RXRa 270nM:90nM, anti-RXR (NR concentration 270 nM, RXRa partner concentration 90 nM)
# In short: as §1
# [7] = test system: PPARg:RXRa 30nM:10nM, anti-RXR (NR concentration 30 nM, RXRa partner concentration 10 nM)
# In short: as §1
# [8] = test system: PPARg:RXRa 90nM:30nM, anti-RXR (NR concentration 90 nM, RXRa partner concentration 30 nM)
# In short: as §1
# [9] = test system: PPARg:RXRa DBDmut IVT, anti-RXR (DBD mutation: RXRa K156A/R161A, NR concentration 270 nM, RXRa partner concentration 90 nM)
# In short: as §1
# [10] = test system: PPARg:RXRa IVT, anti-PPARg (NR concentration 270 nM, RXRa partner concentration 90 nM)
# In short: as §1
# [11] = test system: PPARg DBDmut:RXRa IVT, anti-PPARg (DBD mutation: PPARg1 K132A/R137A, NR concentration 270 nM, RXRa partner concentration 90 nM)
# In short: as §1
# [12] = test system: PPARg DBDmut IVT, anti-PPARg (DBD mutation: PPARg1 K132A/R137A, NR concentration 270 nM)
# In short: as §1
# [13] = test system: PPARg homodimer (NR concentration 180 nM)
# In short: as §1
# [14] = test system: PXR:RXRa (NR concentration 270 nM, RXRa partner concentration 90 nM)
# In short: as §1
# [15] = test system: PXR homodimer (NR concentration 270 nM)
# In short: as §1
# [16] = test system: RARa:RXR (NR concentration 270 nM, RXRa partner concentration 90 nM)
# In short: as §1
# [17] = test system: RARa homodimer (NR concentration 270 nM)
# In short: as §1
# [18] = test system: RARb:RXRa (NR concentration 270 nM, RXRa partner concentration 90 nM)
# In short: as §1
# [19] = test system: RARb homodimer (NR concentration 270 nM)
# In short: as §1
Sequence,PBM binding z-score [1],PBM binding z-score [2],PBM binding z-score [3],PBM binding z-score [4],PBM binding z-score [5],PBM binding z-score [6],PBM binding z-score [7],PBM binding z-score [8],PBM binding z-score [9],PBM binding z-score [10],PBM binding z-score [11],PBM binding z-score [12],PBM binding z-score [13],PBM binding z-score [14],PBM binding z-score [15],PBM binding z-score [16],PBM binding z-score [17],PBM binding z-score [18],PBM binding z-score [19]
GATATAGGGTCAGCTAGAGGCCAGAGTATGGAAA,5.03,0.0568,-0.307,4.76,4.09,3.86,1.25,2.44,2.49,3.12,0.476,0.427,1.99,3.23,0.376,4.57,0.593,4.34,3.75
GTTACAGGGTCAAGGCCAGAGTACGCGTATTGAT,6.43,0.317,0.463,5.59,5.4,5.66,2.09,4.49,3.09,4.35,0.698,0.735,2.94,3.92,0.672,4.89,0.693,4.52,4.1
CCGAGTTGGTCAAGGTCACACACGCTATAGGTAC,4.37,1.98,0.352,4.35,3.12,3.37,0.931,2.65,1.59,3.09,0.702,0.995,3.6,4.94,5.4,4.96,2.02,4.17,4.42
AATACAGGGTCATCTTAGGCCAGAGTACGCACAG,7.35,2.36,1.74,6.06,6.19,5.79,2.46,4.59,2.7,3.86,1.51,0.721,2.17,5.05,1,4.73,0.742,4.22,3.87
ACTTACGGGTCTACGAGGTTATAGCACGCGTATA,0.283,0.149,0.121,1.2,0.708,0.426,0.256,0.0516,-0.0713,0.458,0.196,0.723,0.507,1.03,0.544,1.28,0.676,0.688,0.753
AGAATGGGGTTACCAAAGATCAGGGAAACGCTTG,3.7,-0.351,0.166,5.05,4.62,4.32,1.72,3.47,4.37,4.08,1.57,1.15,1.96,3.04,0.0687,3.76,-0.368,2.18,1.08
CGTCAAACTTCAACTAAGGTAACGTAAAGCACGC,0.562,0.473,0.584,0.493,0.587,0.064,0.351,0.111,0.0564,0.514,0.469,0.79,0.684,0.396,0.0401,0.922,1.05,0.391,0.665
CAAACTAGTTCAAGAGGTCAAAGTCCGCTTCCCG,5.96,8.11,2.39,5.38,3.84,5.47,2.85,4.8,2.43,2.96,-0.123,0.442,5.22,5.97,5.56,6.53,2.22,4.52,4.85
CCTTACGGGTCACGTGGTTATAGCACGACGAGCG,6.41,-0.108,-0.474,5.88,6.07,5.77,2.2,4.59,3.06,4.93,0.819,-0.242,1.26,,-0.028,4.4,0.132,4.49,3.47
TCTGCTAGGTCAACGTTGGTCAGCTAATCTGCTA,3.38,-0.139,0.362,3.2,2.49,3.4,1.9,2.71,3.92,4.38,-0.219,0.673,0.191,1.56,-0.62,2.22,-1.27,4.03,3.31
CCTCGGAGGACAACAGGAGGTCATAGCTGCCAGA,2.31,4.2,-0.0136,3.13,0.961,1.16,0.00805,0.459,0.281,0.613,-0.597,-1.12,1.63,3.72,1.1,3.52,0.48,2.93,3.71
TACCCTAGGTCATGGGCCAGTATACCACGCGAAC,5.02,6.35,2.13,4.51,4.58,4.25,1.59,3.13,1.55,3.86,1.09,0.696,2.52,2.07,0.812,3.19,0.836,4.11,3.19
CCTAGTTGGTCAAGGTCACACCCGCTATAGGTAC,3.45,2.19,1.02,3.85,2.92,3.27,1.13,2.4,2.17,3.67,0.989,0.599,3.09,3.95,2.06,4.02,1.87,4.12,4.39
TAGCCTAGGTCATGCGGGCCAATATAGTGTCGGC,4.22,0.473,-0.31,3.53,2.39,2.44,0.146,1.26,1.58,2.94,-0.152,-0.18,0.69,1.64,-0.334,2.13,-0.396,3.67,3.15
ATATGTAGTTTATCGGGTCATTCAGTTTGCGCAT,2.53,3.41,0.952,3.2,1.86,2.34,0.761,1.64,2.99,3.77,1.29,1.84,1.72,3.46,7.31,3.03,1.18,2.26,2.91
